Assay outcomes deposited in PubChem BioAssay by National Center for Advancing Translational Sciences (NCATS).
The list is not random: actives were taken first. Their share in the collection is about 6.1%.
TGFb inhibitor – qHTS for Inhibitors of TGF-b; HepG2 CAGA-GFP TGF-b/SMAD3 reporter, GFP fluorescence, 18 h; TGF-beta stimulated, 500 pg/mL final; AID 588855, 2011; 410,000 compounds, 1.2% hits; Potency, µM (doses to about 46.1 µM), inactives show at the top dose activity, negative = inhibition, actives largely listed as inhibitors; further: on the % scale 0 is the no-effect control and ±100 the full control effect; nearly all actives have a fitted effect of over 65% in size
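GFP signal (ex488/em500-530) from TGF-beta-stimulated HEPG2 CAGA-GFP cells, 500 pg/mL final, 18 h at 37 degrees C in DMEM plus 1% FBS, normalized to unstimulated and DMSO-stimulated controls.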
RORg inh – qHTS for inhibitors of ROR gamma transcriptional activity | Nuclear receptor ROR-gamma (Mus musculus), P51450 | Drosophila S2 Gal4-RORgamma UAS-luciferase reporter, 20 h | Potency, µM (highest dose often 53.6 µM), inactives show at the highest dose activity change, negative = inhibition, usual class: inhibitors | 310,000 compounds, 5.4% hits; further: on the % scale 0 is the no-effect control and ±100 the full control effect; nearly all actives have a fitted effect of over 60% in size
Target sequence (P51450 whole entry, looked up, the tested form may be a part): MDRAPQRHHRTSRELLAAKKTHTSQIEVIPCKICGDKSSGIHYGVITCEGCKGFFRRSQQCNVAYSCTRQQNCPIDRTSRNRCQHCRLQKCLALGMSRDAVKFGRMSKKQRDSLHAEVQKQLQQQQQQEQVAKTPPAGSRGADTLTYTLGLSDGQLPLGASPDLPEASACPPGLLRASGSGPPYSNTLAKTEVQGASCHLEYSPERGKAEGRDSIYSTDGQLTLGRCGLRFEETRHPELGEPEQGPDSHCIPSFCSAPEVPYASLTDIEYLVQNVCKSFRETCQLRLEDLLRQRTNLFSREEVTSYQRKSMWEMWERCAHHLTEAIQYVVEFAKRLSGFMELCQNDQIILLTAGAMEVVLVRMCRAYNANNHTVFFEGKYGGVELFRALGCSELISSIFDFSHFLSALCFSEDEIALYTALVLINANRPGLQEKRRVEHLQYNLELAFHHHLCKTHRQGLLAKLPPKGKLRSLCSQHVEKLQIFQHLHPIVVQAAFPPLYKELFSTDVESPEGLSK
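Read-out: Photinus luciferase luminescence; inhibitors lower reporter signal. Insect Schneider cells with Gal4-ROR gamma fusion under metallothionein promoter, UAS reporter; 700 uM final copper sulfate induction, 20 hr, ambient temperature.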
VP16 counter – VP16 counterscreen qHTS for inhibitors of ROR gamma transcriptional activity; Drosophila S2 Gal4-VP16 UAS-luciferase, luminescence, 20 h; Potency, µM (titrated, usually from 53.6 µM), without a hit: at the highest dose activity, negative = inhibition, actives largely listed as inhibitors; 310,000 compounds, 3.5% hits; AID 2546, 2010;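 further: Gal4-VP16 expression switched on by copper sulfate through the metallothionein promoter; on the % scale 0 is the no-effect control and ±100 the full control effect; nearly all actives have a fitted effect of over 50% in size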
HepG2 viability – qHTS for Inhibitors of TGF-b: Cytotox Counterscreen; HepG2 CAGA-GFP viability, ATP luminescence, 18 h; Potency, µM (top dose mostly 46.1 µM), without a hit: at the highest dose activity change, negative = cytotoxicity, actives largely listed as cytotoxic; 410,000 compounds, 0.76% hits
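CellTiter-Glo luminescence gave cytotoxicity after 18 hours at 37 degrees C. The cells were HepG2 CAGA-GFP in 1% FBS DMEM, stimulated with 500 pg/mL TGF-beta after compound addition. %Activity was normalised to no-cell wells (complete cell-killing) and DMSO (no toxicity), and curves were fitted and classified.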
S2 tox – Viability Counterscreen for Primary qHTS for Inhibitors of ATXN expression. S2 cells (HEK-293 line with an ATXN2-luciferase reporter) viability, CellTiter-Fluor protease fluorescence, 24 h. Potency, µM (doses to about 56.7 µM), actives largely listed as cytotoxic. 400,000 compounds, 0.49% hits. AID 651635, 2014; further: nearly all actives have a fitted effect of over 40% in size
ATXN2 expr inh – Primary qHTS for Inhibitors of ATXN expression; Potency, µM (titrated, usually from 57 µM), inactives show top-dose activity change, negative = inhibition, hits mostly inhibitors; HEK-293 ATXN2-luciferase reporter, luminescence, 24 h; AID 1745845, 2022; 360,000 compounds, 0.72% hits; further: on the % scale 0 is the no-effect control and ±100 the full control effect; nearly all actives have a fitted effect of over 55% in size
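ATXN2-luciferase reporter cells (luciferase flanked by upstream and downstream ATXN2 gene portions) were treated 24 h at 37 °C with compounds at up to 57 uM. SteadyGlo luminescence gave expression; GF-AFC fluorescence gave viability.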
The depositor's hits bear a star; i = inactive; ? = inconclusive; . = no result given; [ ] = another dose, or the depositor's remark. The call rests on the fitted dose curve; in most records, active means well fitted curve in the direction sought with a large enough effect; inconclusive means small, poorly fitted or top-dose-only effect, or another doubt; inactive means no such curve, though single readings can be large; an effect the other way counts as inactive or inconclusive. Potency means the concentration at half of the fitted maximal effect.

SMILES | TGFb inhibitor | RORg inh | VP16 counter | HepG2 viability | S2 tox | ATXN2 expr inh
Cc1cc2c(c(C)c1Cl)C(c1ccc3c(c1)OCO3)CC(O)(c1ccccc1)O2 (stereo not given) | 20µM* | 46% | ? | 18µM* | . | .
O=S(=O)(c1ccccc1)N1N=C(c2ccc(O)cc2)CC1c1ccco1 (stereo not given) | ? | -20% | 20µM* | -13% | i | -19%
CC1CN(C(=S)Nc2ccccc2)CC(C)O1 (stereo not given) | 12% | -31% | -18% | -4% | i | .
COC(=O)C1=C(C)N(c2ccc(Cl)c(Cl)c2)C(=O)C1 | ? | 4.5µM* | 13µM* | -11% | i | ?
Cc1ccc(-c2nnc(NC(=O)c3ccco3)o2)c(C)c1 | -3% | . | . | -7% | i | -9%
COc1cc(-c2nc(CCNC(=O)c3ccco3)cs2)cc(OC)c1OC | 5% | -18% | -13% | -4% | i | -7%
Fc1cccc(/C=N/n2c(C3CCCCC3)n[nH]c2=S)c1 | ? | 4µM* | 8.9µM* | -37% | i | 1%
CCOc1ccc(C(=O)N/N=C/c2cccc3cccnc23)cc1 | ? | 0.71µM* | 2µM* | -27% | i | ?
Cc1ccc(N(CC(=O)NC2CCCC2)C(=O)CCCC(=O)Nc2ccccn2)cc1C | 6% | -12% | 1% | 10% | i | 5%
CC(C)Cn1c(/C=C/c2ccccc2)nc2ccccc21 | -36% | 11µM* | 11µM* | -4% | i | 86%
COc1ccc(-n2c(=S)[nH]c3c(sc(=S)n3-c3ccccc3)c2=O)c(OC)c1 | -9% | -21% | -4% | -3% | i | -21%
O=C(NNC(=S)Nc1ccccc1C(F)(F)F)C1CC1 | 9% | 20µM* | 6% | -33% | i | -2%
O=C(CCl)Nc1cccc2ncccc12 | 14% | 18µM* | ? | -27% | . | -37%
COc1ccc(C(=O)Nc2ccc(NC(C)=O)cc2)cc1S(=O)(=O)N1CCCCC1C (stereo not given) | 4% | . | . | -8% | i | 10%
COC(=O)N/N=C/c1ccc(-c2cccc(Cl)c2)o1 | 16% | 39% | -12% | 2% | i | -3%
O=c1c2ccccc2oc2ccccc12 | . | -35% | -1% | . | . | .
S=C(Nc1ccccc1Oc1ccccc1)Nc1cccc(Cl)c1Cl | -21% | 13µM* | ? | -24% | i | -3%
Nc1c(Cl)cc(C=O)cc1Cl | 6% | . | . | 0% | . | .
CCCn1c(/C=N/Nc2nc3ccccc3[nH]2)nc2ccccc21 | ? | 2µM* | 3.2µM* | -19% | . | ?
Cc1nc2cc(NC(=O)Nc3nccs3)ccc2n1C | -26% | ? | 10µM* | -2% | i | 6%
COc1cccc(Cn2c(NCc3ccco3)nc3c2c(=O)n(C)c(=O)n3C)c1 | 0% | -38% | 2.8µM* | -35% | i | -39%
Cc1ccc(S(=O)(=O)N2CCCC2CNC(=O)C(=O)NCc2ccccn2)cc1 (stereo not given) | 10% | . | . | 4% | i | 15%
COc1ccccc1-c1nnc(NC(=O)c2ccc(S(=O)(=O)N3CCOCC3)cc2)o1 | -1% | 0.71µM* | 0.63µM* | -30% | i | ?
CSc1cccc(NC(=S)N(CCCN2CCCC2)Cc2cccs2)c1 | -7% | ? | 1% | -1% | i | -13%
CCOC(=O)N1CCN(CCC(=O)c2ccc(Cl)cc2)CC1 | ? | -9% | ? | -59% | i | -3%
SMILES | TGFb inhibitor | RORg inh | VP16 counter | HepG2 viability | S2 tox | ATXN2 expr inh
O=C1C=C[C@@H](O)[C@H]2[C@@H]3C(=O)N(C4CCCCC4)C(=O)[C@@H]3CC[C@H]12 | . | -37%[10 µM] | 3%[10 µM] | . | . | .
O=C(Nc1nc(-c2cccs2)c(-c2ccccc2)s1)c1ccco1 | 0% | ? | 7.9µM* | -10% | ? | 2%
CN(C(=O)c1ccc(-c2ccccc2)cc1)C1CCCCC1 | -6% | . | . | -27% | ? | 5%
Cc1ccc(C(=O)NC(=S)NCC(=O)c2ccccc2)cc1 | -2% | ? | ? | 10% | ? | 12%
Cc1cccnc1NC(=S)NC(=O)/C=C/c1ccccc1 | -16% | 4.5µM* | 6.3µM* | -9% | i | 18%
CC(C)CNC(=O)c1oc2ccccc2c1COc1ccccc1 | -21% | -8% | -11% | -20% | i | -10%
Cc1cc(=O)c(C(=O)NCCCc2ccncc2)c2n1-c1ccccc1SC(c1cccs1)C2 (stereo not given) | . | . | . | . | i | .
COC(=O)NC(/C(C(=O)OC)=C(\C)NCc1ccccc1)c1ccc(F)cc1 (stereo not given) | . | 27%[10 µM] | -10%[10 µM] | . | . | .
Cc1ccccc1C(C(=O)NC1CCCCC1)N(C(=O)CNc1ccc(C#N)cc1)c1cccc(F)c1 (stereo not given) | . | . | . | . | . | 3%
COc1ccccc1C(=O)NC(=S)Nc1ccc(NC(=O)c2cccs2)cc1 | -6% | 6% | -17% | 2% | ? | -15%
Cc1ccc(C2=NC3(CCCCCC3)NC2=S)cc1 | 8% | 1.4µM* | 2.2µM* | 2% | i | -3%
O=c1c2sccc2[nH]c(=S)n1Cc1ccccc1 | -3% | 1.8µM* | 2.8µM* | -2% | i | -1%
Cc1ccc(N2C(=O)C3C4C=CC(CNC(=S)N5CCN(c6ccccc6)CC5)(O4)C3C2=O)cc1 (stereo not given) | -19% | 10µM* | ? | -14% | i | .
Cc1cc(C)nc(N/N=C/c2ccc(Cl)cc2)n1 | 2% | 10% | -11% | -12% | i | .
CCn1nc(C)cc1C(=O)NCC1Cc2cccc(-c3cccnc3)c2O1 (stereo not given) | . | . | . | . | i | .
CCCCCCN1C[C@@H](O)[C@H](n2cc(C3CC3)nn2)C[C@@H]1c1ccc(Cl)cc1 | ? | . | . | 16µM* | ? | ?
CCc1ccc(C2NC(=S)NC3=C2C(=O)CCC3)cc1 (stereo not given) | -3% | ? | ? | -3% | i | -8%
Cc1cc(C(=O)N/N=C/c2ccc(N(C)C)o2)cs1 | -21% | 13µM* | 6.3µM* | -22% | i | 4%
O=C1/C(=N\S(=O)(=O)c2cccs2)C([n+]2cccc(Cc3ccccc3)c2)=C([O-])c2ccccc21 | ? | ? | ? | 2.8µM* | ? | ?
O=C(NCc1ccncc1)C1CCCN1S(=O)(=O)c1ccc(Cl)cc1 (stereo not given) | 1% | 0.63µM* | -14% | -8% | i | -22%
